The record followed here is PubChem BioAssay (NCI).

A short description of experiment [1]: NCI Yeast Anticancer Drug Screen. Data for the rad50 strain (AID 155).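 Note: 0% = growth of vehicle-only cultures of the same strain.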 Particulars: S. cerevisiae rad50 strain growth inhibition, active compounds read high. Summed up: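 Genetically altered yeast (DNA repair pathway); compound treatment; growth inhibition vs vehicle ctrl.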
Experiment [2] is described as follows: NCI Yeast Anticancer Drug Screen. Data for the mec2-1 strain (AID 157). To be noted: S. cerevisiae mec2-1 strain, active compounds read high. The gist of the method: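 Test agents were screened against the mec2-1 yeast strain, with defined DNA repair or cell cycle alteration. Growth was scored as inhibition against vehicle-only controls.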
The nature of experiment [3]: NCI Yeast Anticancer Drug Screen. Data for the sgs1 mgt1 strain (AID 161).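 Note: 0% = growth of cultures given vehicle only.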 To be noted: S. cerevisiae sgs1 mgt1 strain, active compounds read high. The gist of the method: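 Genetically altered yeast, compound exposure, growth inhibition relative to vehicle.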
Experiment [4] in a line: NCI Yeast Anticancer Drug Screen. Data for the cln2 rad14 strain (AID 165).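 Note: 0% = growth equal to vehicle treated cultures.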 To be noted: S. cerevisiae cln2 rad14 strain, active compounds read high. The gist of the method:
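Growth of compound-exposed yeast (cln2 rad14 genotype) measured and expressed as inhibition relative to vehicle.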

Experiment [5] in a line: NCI Yeast Anticancer Drug Screen. Data for the bub3 strain (AID 167). To be noted: S. cerevisiae bub3 mutant strain, active compounds read high. The gist of the method:
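Yeast carrying a defined mutation is treated with each compound, and growth is compared with that of vehicle-exposed cells to give inhibition.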

Experiment [6] in a line: NCI Yeast Anticancer Drug Screen. Data for the mlh1 rad18 strain (AID 175). Particulars: S. cerevisiae mlh1 rad18 strain growth inhibition, active compounds read high. The gist of the method: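 In this whole-cell yeast screen, a strain with altered DNA damage repair is challenged with compound, and its growth is measured against matched vehicle-treated controls.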
The mark [7] stands for this setting: at 5.0 µM (retest, dose inferred, filed as 0.5).
[8] abbreviates: at 50.0 µM (retest, dose inferred, filed as 5.0).

This is part of a sample that, as a whole, favours compounds with a hit. Of some 79,000 tested, about 15% had one in any assay. A number with no mark means an inactive call. Calls of active or inactive are those of the source. Cut-off read from the data, not from the text of the source: active = growth inhibition above about 70%; inactive = the rest.

As to `O=C(N/C(=C\c1ccc(Cl)cc1)c1nc2ccccc2s1)c1ccccc1`, the growth inhibition in experiment [1] (setting [7]) is 34%; in experiment [1] (setting [8]), 95% (active); in experiment [1] (at 50.0 µM) it was 98.3% (active); in experiment [2] (setting [7]), 32%; in experiment [2] (setting [8]), 97% (active); in experiment [2] (at 50.0 µM) it was 98.1% (active). The growth inhibition in experiment [3] (setting [7]) is 54%; in experiment [3] (setting [8]), 97% (active); in experiment [3] (at 50.0 µM) it was 98.8% (active); in experiment [4] (setting [7]) it was 15%; in experiment [4] (setting [8]), 96% (active); in experiment [4] (at 50.0 µM) it was 98% (active). The growth inhibition is 30% in experiment [5] (setting [7]); 97% (active) in experiment [5] (setting [8]); 96.7% (active) in experiment [5] (at 50.0 µM); 28% in experiment [6] (setting [7]); 95% (active) in experiment [6] (setting [8]); 97.8% (active) in experiment [6] (at 50.0 µM).

As to `O=C(NC(Cc1ccc(I)cc1)C(=O)O)c1cccc(Br)c1` (configuration not stated), the growth inhibition in experiment [1] (setting [7]) is 24%; in experiment [1] (setting [8]), 39%; in experiment [1] (at 50.0 µM), -14.4%; in experiment [2] (setting [7]), 13%; in experiment [2] (setting [8]), 6%; in experiment [2] (at 50.0 µM) it was -35%. Further, the growth inhibition is 23% in experiment [3] (setting [7]); 37% in experiment [3] (setting [8]); -20.5% in experiment [3] (at 50.0 µM); 17% in experiment [4] (setting [7]); 34% in experiment [4] (setting [8]); -8.15% in experiment [4] (at 50.0 µM). The growth inhibition was 21% in experiment [5] (setting [7]); 29% in experiment [5] (setting [8]); -28.9% in experiment [5] (at 50.0 µM); 23% in experiment [6] (setting [7]); 32% in experiment [6] (setting [8]); -15.9% in experiment [6] (at 50.0 µM).

In the case of `C=CNC(=O)Oc1ccccc1`, the growth inhibition in experiment [1] (setting [7]) was -128%; in experiment [1] (setting [8]), -156%; in experiment [1] (at 50.0 µM), -9.95%; in experiment [2] (setting [7]), -35%; in experiment [2] (setting [8]) it was -59%; in experiment [2] (at 50.0 µM) it was 30.2%. The growth inhibition in experiment [3] (setting [7]) was -47%; in experiment [3] (setting [8]), -62%; in experiment [3] (at 50.0 µM) it was 12.7%; in experiment [4] (setting [7]), -57%; in experiment [4] (setting [8]) it was -73%; in experiment [4] (at 50.0 µM), 44%. For the same molecule, the growth inhibition was -64% in experiment [5] (setting [7]); -81% in experiment [5] (setting [8]); -3% in experiment [5] (at 50.0 µM); -121% in experiment [6] (setting [7]); -130% in experiment [6] (setting [8]); 6.25% in experiment [6] (at 50.0 µM).

For `Nc1nc2ccccc2cc1C(=O)O`, the growth inhibition in experiment [1] (setting [7]) is -162%; in experiment [1] (setting [8]), -150%; in experiment [1] (at 50.0 µM), -2.25%; in experiment [2] (setting [7]), -49%; in experiment [2] (setting [8]), -47%; in experiment [2] (at 50.0 µM), 19.3%. Besides, the growth inhibition is -61% in experiment [3] (setting [7]); -55% in experiment [3] (setting [8]); -7.95% in experiment [3] (at 50.0 µM); -54% in experiment [4] (setting [7]); -48% in experiment [4] (setting [8]); 63.5% in experiment [4] (at 50.0 µM). Also, the growth inhibition in experiment [5] (setting [7]) was -69%; in experiment [5] (setting [8]) it was -70%; in experiment [5] (at 50.0 µM) it was 12.5%; in experiment [6] (setting [7]) it was -140%; in experiment [6] (setting [8]), -107%; in experiment [6] (at 50.0 µM), 3.9%.

Turning to `CCSc1c2ccccc2nc2c(OC)ccc(OC)c12`, the growth inhibition in experiment [1] (setting [7]) was 3%; in experiment [1] (setting [8]) it was 70% (active); in experiment [1] (at 50.0 µM), 88.7% (active); in experiment [2] (setting [7]), -3%; in experiment [2] (setting [8]), 23%; in experiment [2] (at 50.0 µM), 35.4%. Moreover, the growth inhibition in experiment [3] (setting [7]) was -7%; in experiment [3] (setting [8]), 30%; in experiment [3] (at 50.0 µM), 63.1%; in experiment [4] (setting [7]) it was -7%; in experiment [4] (setting [8]) it was -7%; in experiment [4] (at 50.0 µM) it was 48.7%. Also, the growth inhibition in experiment [5] (setting [7]) was -7%; in experiment [5] (setting [8]), 20%; in experiment [5] (at 50.0 µM), 39.4%; in experiment [6] (setting [7]), -3%; in experiment [6] (setting [8]) it was 54%; in experiment [6] (at 50.0 µM) it was 90.3% (active).

`FC(F)(F)c1cccc(Nc2ccc3cnc4ccccc4c3c2)c1`: the growth inhibition is 6% in experiment [1] (setting [7]); 92% (active) in experiment [1] (setting [8]); 94.7% (active) in experiment [1] (at 50.0 µM); -19% in experiment [2] (setting [7]); 97% (active) in experiment [2] (setting [8]); 95.2% (active) in experiment [2] (at 50.0 µM). Further, the growth inhibition in experiment [3] (setting [7]) is -1%; in experiment [3] (setting [8]), 97% (active); in experiment [3] (at 50.0 µM) it was 96.6% (active); in experiment [4] (setting [7]), -5%; in experiment [4] (setting [8]), 95% (active); in experiment [4] (at 50.0 µM), 92.5% (active). Further, the growth inhibition was -2% in experiment [5] (setting [7]); 95% (active) in experiment [5] (setting [8]); 95.2% (active) in experiment [5] (at 50.0 µM); 17% in experiment [6] (setting [7]); 95% (active) in experiment [6] (setting [8]); 93.3% (active) in experiment [6] (at 50.0 µM).

As for `CCC(=O)C(CCN(CC)CC)(CCN(CC)CC)c1ccccc1`, the growth inhibition in experiment [1] (setting [7]) was -1%; in experiment [1] (setting [8]), -5%; in experiment [1] (at 50.0 µM), 87.5% (active); in experiment [2] (setting [7]), -2%; in experiment [2] (setting [8]) it was -4%; in experiment [2] (at 50.0 µM), 99.3% (active). Moreover, the growth inhibition in experiment [3] (setting [7]) is -2%; in experiment [3] (setting [8]) it was -4%; in experiment [3] (at 50.0 µM), 42.4%; in experiment [4] (setting [7]), 3%; in experiment [4] (setting [8]), -8%; in experiment [4] (at 50.0 µM), 71% (active). Further, the growth inhibition in experiment [5] (setting [7]) is 1%; in experiment [5] (setting [8]), -3%; in experiment [5] (at 50.0 µM), 99.2% (active); in experiment [6] (setting [7]) it was -2%; in experiment [6] (setting [8]), -7%; in experiment [6] (at 50.0 µM), 97.8% (active).

As to `COC(=O)C(=O)N(c1cc(C)ccc1C)c1cc(C)ccc1C`, the growth inhibition in experiment [1] (setting [7]) is -1%; in experiment [1] (setting [8]) it was 85% (active); in experiment [1] (at 50.0 µM), 96.2% (active); in experiment [2] (setting [7]) it was 1%; in experiment [2] (setting [8]), 73% (active); in experiment [2] (at 50.0 µM), 95.3% (active). Further, the growth inhibition in experiment [3] (setting [7]) is 0%; in experiment [3] (setting [8]), 57%; in experiment [3] (at 50.0 µM) it was 95% (active); in experiment [4] (setting [7]) it was 6%; in experiment [4] (setting [8]) it was 26%; in experiment [4] (at 50.0 µM), 63.1%. In addition, the growth inhibition is 3% in experiment [5] (setting [7]); 59% in experiment [5] (setting [8]); 94.3% (active) in experiment [5] (at 50.0 µM); -3% in experiment [6] (setting [7]); 81% (active) in experiment [6] (setting [8]); 92.7% (active) in experiment [6] (at 50.0 µM).

As to `COc1ccc(/C=N/Nc2cc(C)nc3cc4c(cc23)OCO4)c2ccccc12`, the growth inhibition in experiment [1] (setting [7]) was 20%; in experiment [1] (setting [8]) it was 88% (active); in experiment [1] (at 50.0 µM), 82.6% (active); in experiment [2] (setting [7]), 6%; in experiment [2] (setting [8]), 81% (active); in experiment [2] (at 50.0 µM), 85.8% (active). The growth inhibition in experiment [3] (setting [7]) is 22%; in experiment [3] (setting [8]), 91% (active); in experiment [3] (at 50.0 µM), 86% (active); in experiment [4] (setting [7]), 0%; in experiment [4] (setting [8]), 24%; in experiment [4] (at 50.0 µM), 57.6%. The growth inhibition was 8% in experiment [5] (setting [7]); 37% in experiment [5] (setting [8]); 97.9% (active) in experiment [5] (at 50.0 µM); 12% in experiment [6] (setting [7]); 82% (active) in experiment [6] (setting [8]); 94.8% (active) in experiment [6] (at 50.0 µM).
